# Assay results as given in article PMC5540273 (PLoS ONE, 2017).
# Test system: p38-delta
# Conditions: concentration: 1 μM, replicates: in singlicate; n = 1
# 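Note: KINOMEscan kinase panel screen.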
row,SMILES,%Inh
1,Nc1nc(-c2ccccc2F)c(-c2ccnc3ccccc23)s1 [GW560459],36%
2,COc1cccc(C2=C(Nc3cccc(C(=O)O)c3)C(=O)NC2=O)c1 [SB-390770],34%
3,CCS(=O)c1ccc(-c2coc3ccc(-c4nnc(C)o4)cc23)cc1 (centres unmarked),11%
4,CCC(=O)c1c(-c2ccccc2)c2cc(Cl)ccc2c(=O)n1Cc1cc(S(C)(=O)=O)n(CC(N)=O)n1,16%
5,COC(=O)c1c(-c2ccccc2)c2cc(Br)ccc2c(=O)n1Cc1ccc(S(C)(=O)=O)cc1,38%
6,CCC(=O)c1c(-c2ccccc2)c2cc(Cl)ccc2c(=O)n1Cc1cc(S(C)(=O)=O)n(CC(F)F)n1,19%
7,Cc1nn2c(=O)cc(N3CCOCC3)nc2n1Cc1cccc(Cl)c1Cl [GSK2342769],17%
8,COc1ccc(Nc2nccc(N3CCC(NS(=O)(=O)c4ccc(NC(C)=O)cc4)C3)n2)cc1 (centres unmarked) [GSK1379729],30%
9,COc1ccc(-c2cc3c(C)nc(N)nc3n([C@H]3CC[C@H](O)CC3)c2=O)cn1,0%
10,CCn1c(-c2nonc2N)nc2ccccc21 [SB-693162/GW549034],0%
11,Nc1n[nH]c2nnc(-c3ccccc3)c(-c3ccccc3)c12 [GW554060],27%
12,Cc1nnc(-c2ccc(C)c(-c3ccc(C(=O)O)cc3)c2)o1 [GW608005],2%
13,CN(C)c1cc(-c2ccc3c(N)n[nH]c3c2)nc(N)n1 [GSK2219329],37%
14,Cc1ccc(-c2ccc3c(ccc4sc5c(c43)NC[C@@H](C)N=C5N(C)C)n2)cn1,10%
15,Nc1ncnc2c1ncn2-c1ccc(Cl)cc1 [AH2635],32%
16,Cc1nnc(-c2ccc3ncn(-c4ccc(S(C)=O)cc4)c3c2)o1 (centres unmarked),1%
17,COc1cccc(C2=C(N(C)c3ccccc3)C(=O)NC2=O)c1 [SB-334865],42%
18,O=C(Nc1ccc2c(c1)OCO2)NC1CCN(c2ccnc(NCc3ccc(F)cc3)n2)CC1 [GSK1379859],28%
19,OCCCNc1nccc(-c2c(-c3cccc(C(F)(F)F)c3)nn3cc(C(F)(F)F)ccc23)n1 [GW630813],20%

row,SMILES,%Inh
1,Cl.c1ccc(Cn2cnc3cc(Nc4ncnc5ccccc45)ccc32)cc1 [GW272142],39%
2,Nc1nccc2scc(-c3ccc4c(c3)CCN4C(=O)Cc3ccccc3)c12 [GSK2576924],19%
3,CN1C(=O)C(Nc2ccccc2)=C(c2ccccc2)C1=O [SB-300079],0%
4,Nc1ncnc2c1ncn2-c1cccc2ccccc12 [SKF-97184],0%
5,O=C(Nc1n[nH]c2nc(-c3ccccc3)c(Cl)cc12)C1CC1 [SB-734909],10%
6,CCc1ccc(-c2ccc3c(c2)-c2nn(C)cc2S(=O)(=O)N3C)cc1,22%
7,CCCNC(=O)Nc1ccc(Oc2ncnc3ccn(C)c23)cc1,4%
8,Nc1nc(N)c2nc(-c3ccccc3)[nH]c2n1 [SKF-12778],19%
9,Cc1cccc(-c2cc(-c3c[nH]nc3-c3ccccn3)ccn2)c1 [GW679395],44%
10,CN1C(=O)C(Nc2cc(Cl)c(O)c(Cl)c2)=C(c2ccc(Cl)cc2)C1=O [SB-404321],21%
11,FC(F)(F)c1ccc(-c2ncn(CCCN3CCOCC3)c2-c2ccncc2)cc1 [SB-217780],42%
12,O=C(Nc1n[nH]c2cc(-c3ccccc3F)ccc12)C1CC1 [SB-733371],0%
13,CCC(=O)c1c(-c2ccccc2)c2cc(Cl)ccc2c(=O)n1Cc1ccc(C(=O)O)cc1,4%
14,Cc1c(Cn2c(C)nn3c(=O)cc(N4CCO[C@H](C)C4)nc23)cccc1C(F)(F)F [GSK2373690],41%
15,COc1cc(OC)cc(-c2cc3cnc(N)nc3nc2NC(=O)NC(C)(C)C)c1,0%
16,Cc1ccccc1COc1cc(-n2cnc3cc(Cl)ccc32)sc1C(N)=O [GW813349],0%
17,COc1ccc(-c2coc3ccc(-c4nnc(SCc5cccc(C#N)c5)o4)cc23)cc1,16%
18,COc1cc(Nc2ccnc3ccc(C(F)(F)F)cc23)cc(OC)c1OC [GW577382],4%

# Test system: T1, p38-gamma
# T1 construct: gene MAPK12
# Conditions: concentration: 1 μM, replicates: in singlicate; n = 1
row,SMILES,%Inh
1,Nc1nc(-c2ccccc2F)c(-c2ccnc3ccccc23)s1 [GW560459],0%
2,COc1cccc(C2=C(Nc3cccc(C(=O)O)c3)C(=O)NC2=O)c1 [SB-390770],0%
3,CCS(=O)c1ccc(-c2coc3ccc(-c4nnc(C)o4)cc23)cc1 (centres unmarked),0%
4,CCC(=O)c1c(-c2ccccc2)c2cc(Cl)ccc2c(=O)n1Cc1cc(S(C)(=O)=O)n(CC(N)=O)n1,7%
5,COC(=O)c1c(-c2ccccc2)c2cc(Br)ccc2c(=O)n1Cc1ccc(S(C)(=O)=O)cc1,29%
6,CCC(=O)c1c(-c2ccccc2)c2cc(Cl)ccc2c(=O)n1Cc1cc(S(C)(=O)=O)n(CC(F)F)n1,0%
7,Cc1nn2c(=O)cc(N3CCOCC3)nc2n1Cc1cccc(Cl)c1Cl [GSK2342769],0%
8,COc1ccc(Nc2nccc(N3CCC(NS(=O)(=O)c4ccc(NC(C)=O)cc4)C3)n2)cc1 (centres unmarked) [GSK1379729],17%
9,COc1ccc(-c2cc3c(C)nc(N)nc3n([C@H]3CC[C@H](O)CC3)c2=O)cn1,100%
10,CCn1c(-c2nonc2N)nc2ccccc21 [SB-693162/GW549034],10%
11,Nc1n[nH]c2nnc(-c3ccccc3)c(-c3ccccc3)c12 [GW554060],0%
12,Cc1nnc(-c2ccc(C)c(-c3ccc(C(=O)O)cc3)c2)o1 [GW608005],0%
13,CN(C)c1cc(-c2ccc3c(N)n[nH]c3c2)nc(N)n1 [GSK2219329],0%
14,Cc1ccc(-c2ccc3c(ccc4sc5c(c43)NC[C@@H](C)N=C5N(C)C)n2)cn1,14%
15,Nc1ncnc2c1ncn2-c1ccc(Cl)cc1 [AH2635],0%
16,Cc1nnc(-c2ccc3ncn(-c4ccc(S(C)=O)cc4)c3c2)o1 (centres unmarked),0%
17,COc1cccc(C2=C(N(C)c3ccccc3)C(=O)NC2=O)c1 [SB-334865],0%
18,O=C(Nc1ccc2c(c1)OCO2)NC1CCN(c2ccnc(NCc3ccc(F)cc3)n2)CC1 [GSK1379859],0%
19,OCCCNc1nccc(-c2c(-c3cccc(C(F)(F)F)c3)nn3cc(C(F)(F)F)ccc23)n1 [GW630813],0%

row,SMILES,%Inh
1,Cl.c1ccc(Cn2cnc3cc(Nc4ncnc5ccccc45)ccc32)cc1 [GW272142],0%
2,Nc1nccc2scc(-c3ccc4c(c3)CCN4C(=O)Cc3ccccc3)c12 [GSK2576924],5%
3,CN1C(=O)C(Nc2ccccc2)=C(c2ccccc2)C1=O [SB-300079],0%
4,Nc1ncnc2c1ncn2-c1cccc2ccccc12 [SKF-97184],0%
5,O=C(Nc1n[nH]c2nc(-c3ccccc3)c(Cl)cc12)C1CC1 [SB-734909],27%
6,CCc1ccc(-c2ccc3c(c2)-c2nn(C)cc2S(=O)(=O)N3C)cc1,9%
7,CCCNC(=O)Nc1ccc(Oc2ncnc3ccn(C)c23)cc1,3%
8,Nc1nc(N)c2nc(-c3ccccc3)[nH]c2n1 [SKF-12778],0%
9,Cc1cccc(-c2cc(-c3c[nH]nc3-c3ccccn3)ccn2)c1 [GW679395],12%
10,CN1C(=O)C(Nc2cc(Cl)c(O)c(Cl)c2)=C(c2ccc(Cl)cc2)C1=O [SB-404321],23%
11,FC(F)(F)c1ccc(-c2ncn(CCCN3CCOCC3)c2-c2ccncc2)cc1 [SB-217780],2%
12,O=C(Nc1n[nH]c2cc(-c3ccccc3F)ccc12)C1CC1 [SB-733371],19%
13,CCC(=O)c1c(-c2ccccc2)c2cc(Cl)ccc2c(=O)n1Cc1ccc(C(=O)O)cc1,0%
14,Cc1c(Cn2c(C)nn3c(=O)cc(N4CCO[C@H](C)C4)nc23)cccc1C(F)(F)F [GSK2373690],0%
15,COc1cc(OC)cc(-c2cc3cnc(N)nc3nc2NC(=O)NC(C)(C)C)c1,9%
16,Cc1ccccc1COc1cc(-n2cnc3cc(Cl)ccc32)sc1C(N)=O [GW813349],20%
17,COc1ccc(-c2coc3ccc(-c4nnc(SCc5cccc(C#N)c5)o4)cc23)cc1,7%
18,COc1cc(Nc2ccnc3ccc(C(F)(F)F)cc23)cc(OC)c1OC [GW577382],0%
